# Hits are enriched below; roughly 28% of the tested compounds scored in any of these assays.
# CYP2C9 activ: activators of human CYP2C9; AID 1024; recombinant CYP2C9, luciferin-H conversion, luminescence; stronger effect = higher value; factor 1 = untreated enzyme, 0 = blocked; 1.4% of 96,000 active; activation factor at 5 µM; P11712;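 active = activation factor of 2 or more for CYP2C9 at a 5 µM dose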;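 also: 0 = sulfaphenazole-blocked wells and 1 = vehicle-only wells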
# PLK1 PBD inh: inhibitors of human Plk1 polo box domain binding. P53350. Plk1 PBD phosphopeptide binding, fluorescence polarization. inhibition, %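 (tested at about 20 µM)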. 0.13% of 97,000 active. AID 693; in the data active = inhibition above about 34%, passing the limit was not always enough
# Target sequence (P53350 whole entry, looked up, the tested form may be a part): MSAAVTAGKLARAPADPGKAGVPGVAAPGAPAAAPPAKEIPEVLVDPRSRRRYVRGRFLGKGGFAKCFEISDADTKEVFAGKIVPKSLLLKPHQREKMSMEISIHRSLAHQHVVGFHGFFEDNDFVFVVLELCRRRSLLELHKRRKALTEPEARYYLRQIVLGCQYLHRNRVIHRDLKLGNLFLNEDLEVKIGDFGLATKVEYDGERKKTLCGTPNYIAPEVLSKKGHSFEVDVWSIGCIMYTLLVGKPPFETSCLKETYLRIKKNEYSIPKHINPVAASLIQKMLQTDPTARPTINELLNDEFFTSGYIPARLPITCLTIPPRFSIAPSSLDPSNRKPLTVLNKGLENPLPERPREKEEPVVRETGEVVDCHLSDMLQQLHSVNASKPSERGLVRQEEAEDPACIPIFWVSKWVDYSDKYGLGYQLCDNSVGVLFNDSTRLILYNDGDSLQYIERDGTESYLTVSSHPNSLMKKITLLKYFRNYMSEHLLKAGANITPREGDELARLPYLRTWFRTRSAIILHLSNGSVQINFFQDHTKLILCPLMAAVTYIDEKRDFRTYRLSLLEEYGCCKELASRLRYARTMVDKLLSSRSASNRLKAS
# PLK1 inh: inhibitors of human PLK1 kinase; recombinant PLK1 kinase, TR-FRET peptide phosphorylation; inhibition, % at 10 µM; P53350; 0.53% of 97,000 active; AID 619;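 active = inhibition of 50% or more in the single-concentration screen; inactive = inhibition below 50%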;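 also: 0% = DMSO max control and 100% = H-89 dihydrochloride min control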
# CYP2C19 act: cytochrome P450 2C19 (human) activation. 96,000 tested, under 10 active. activation factor at 5 µM. AID 1025. recombinant CYP2C19, luciferin-H EGE luminescence; stronger effect = higher value; 0 = fully inhibited enzyme, 1 = untreated enzyme;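 active = activation factor of at least 2 at 5 µM in the primary screen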;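 also: 0 = wells with 2.5 mM tranylcypromine and 1 = vehicle-only wells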
# CYP2C19 inhib: blocks human cytochrome P450 2C19; CYP2C19 Supersomes, luciferin-H EGE luminescence, 30 min; inhibition, % at 5 µM; 21% of 96,000 active;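 active = CYP2C19 inhibition above a set limit at 5 µM in the primary screen, cut at about 50% in these data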;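 also: plate controls were negative control wells for no effect and 2.5 mM tranylcypromine positive control for full effect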
# CYP2C9 inh: human CYP2C9 inhibition; P11712; CYP2C9 Supersomes, luciferin-H conversion, luminescence; inhibition, % at 5 µM; 20% of 96,000 active;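 active = blocking of liver enzyme CYP2C9 beyond about 50% at 5 µM, limit read from the data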
# The depositor's hits bear a star; . = not tested or not shown.
SMILES,CYP2C9 activ,PLK1 PBD inh,PLK1 inh,CYP2C19 act,CYP2C19 inhib,CYP2C9 inh
O=C1CSC(c2ccccc2F)N1CCN1CCCCC1 (stereo not given),1.1,-5.5,-9.9,0.6,42.8,-11.4
COc1ccccc1CNC(=O)C(CCSC)NC(=O)C1CCC(C)CC1 (stereo not given),0.8,27.0,-1.7,0.8,18.4,19.5
Cc1ccc(NS(=O)(=O)c2ccc(N3C(=O)CCC3=O)cc2)cc1,0.6,9.4,-4.7,0.4,64.3*,44.2
C(=N\n1cnnc1)/c1cccc2ccccc12,1.2,2.5,-10.9,1,0.8,-17.9
O=S(=O)(c1ccc(F)cc1)n1ccc(-c2cccc(OCc3c(F)cccc3Cl)c2)n1,0.1,5.1,-9.7,0.6,36.3,87.5*
COc1ccc2oc3ccc(OC)cc3c(=O)c2c1,1.3,-6.8,-7.4,1,2.4,-29.9
Cc1noc(C)c1C(=O)Nc1sc(C)c(C)c1C#N,0.4,-17.5,-9.0,0.9,9.5,62.0*
Cc1cc(C)c(OCC(=O)Nc2ccc3c(c2)OCO3)cc1C,1.1,-0.8,-6.6,0.8,20.7,-9.1
Cc1cc(C(=O)CN2C(=O)CCC2=O)c(C)n1Cc1ccccc1,0.6,-3.8,3.3,0.4,62.4*,37.0
COc1ccc(-c2[nH]ncc2/C=C(/C#N)C(=O)NC2CCCCCC2)cc1,0.7,-8.4,-6.8,0.8,16.8,32.8
Fc1ccc(CSc2nnc(Cc3sc(-c4ccccc4)nc3-c3ccccc3)o2)cc1,0.3,-8.0,21.5,0.9,14.6,72.4*
COc1ccc(S(=O)(=O)Nc2cc(C)ccn2)cc1OC,1.7,14.7,-10.1,0.6,42.8,-69.8
CCc1cccc(CC)c1N(COC)C(=O)Cn1nnc2ccccc21,0,-2.1,-6.5,0.2,82.4*,99.7*
CCc1cccc(CC)c1N(COC)C(=O)Cn1ccccc1=N,1,2.6,-4.2,1.1,-13.0,-3.3
CCOC(=O)N1CCN(C(=O)C2c3cc(OC)c(OC)cc3C(=O)N3CCc4ccccc4C23)CC1 (stereo not given),0.2,4.3,-5.1,0.9,6.1,76.2*
Cc1ccc(S(=O)(=O)N=S(CC2CC2(Cl)Cl)CC2CC2(Cl)Cl)cc1 (stereo not given),0.6,10.4,-1.7,0.4,62.3*,43.9
CCOC(=O)c1c(C)[nH]c(C(=O)CN2CCOCC2)c1C,0.9,.,.,0.8,18.5,12.8
CC(=O)Nc1c(NCC(C)C)c2ccccc2oc1=O,.,-23.7,-14.2,.,.,.
Cn1c(Cc2ccccc2)nnc1SCC(=O)c1ccc(Br)s1,0.3,-11.0,-14.9,0.2,75.3*,69.6*
Cn1c(=O)c2c(nc(NCc3cccnc3)n2Cc2ccc(Cl)cc2)n(C)c1=O,0.3,13.9,33.7,0.5,54.1*,70.2*
O=C(CCCn1c(=O)c2sccc2n(CC(=O)OCc2ccccc2)c1=O)NCc1ccco1,1,11.1,-18.1,0.5,50.9*,2.3
CC1=CCC(C(=O)O)(C(=O)N/N=C/c2cccs2)C(c2ccc([N+](=O)[O-])cc2)C1 (stereo not given),0.8,7.8,-9.9,1,1.8,20.5
CCOc1ccc(-c2n[nH]c(C)c2Oc2ccc(OC)cc2)c(O)c1,0,4.2,-2.5,0,99.8*,99.3*
CC(=O)NCCc1nc2ccccc2n1Cc1ccccc1,0.8,-5.0,-17.6,0.4,58.9*,16.9
COc1ccc(OC)c(NC2c3ccccc3C(=O)N2c2cccnc2)c1 (stereo not given),0.3,2.7,-0.9,0.4,56.8*,67.0*
SMILES,CYP2C9 activ,PLK1 PBD inh,PLK1 inh,CYP2C19 act,CYP2C19 inhib,CYP2C9 inh
COc1ccc(C2CC(C(F)(F)F)n3ncc(C(=O)NCc4cccnc4)c3N2)cc1OC (stereo not given),0.5,5.8,-11.2,0.8,19.5,51.7*
CCOC(=O)C1CCCCN1Cc1cccc(F)c1 (stereo not given),0.7,1.0,0.7,0.1,88.6*,29.2
COc1ccc(Cl)cc1NC(=O)c1cnc2n(c1=O)CCS2,1.9,.,.,1,-3.5,-86.2
COCC(C)n1c(C)cc(C(=O)COC(=O)c2ccc3ncsc3c2)c1C (stereo not given),1.8,-17.3,7.2,0.2,78.4*,-79.2
Cc1noc(C)c1C(=O)Nc1sc2c(c1C(N)=O)CCC2,0.8,0.9,-13.3,0.9,10.2,15.6
Cc1nn(Cc2ccc(Br)cc2)c(C)c1NC(=O)c1nn(C)cc1Cl,0.4,-7.1,-14.1,0.6,43.1,60.9*
COC(=O)c1c(C(=O)OC)c2oc3ccccc3n2c1Cl,0.6,4.0,-29.0,0.6,37.1,35.5
COc1ccc(OC)c2c(C)cc(NCCN3CCOCC3)nc12,1.1,-15.2,2.0,0.9,8.8,-5.9
Cc1ccc(N/C=C/C(=O)C(C)(C)C)c(O)c1,0.6,7.9,-4.1,0.9,13.5,38.8
CCN(c1cccc(C)c1)S(=O)(=O)c1cccc(C(=O)O)c1,1,7.8,-5.2,1.1,-13.0,-1.9
Cc1cc(C(=O)N/N=C/c2cccc(OC(=O)c3ccco3)c2)n[nH]1,0.8,-26.3,-6.1,1,-4.4,15.6
COc1ccc(C(=O)Nc2ccccc2-c2nnn(CC(=O)Nc3ccc4c(c3)OCCO4)n2)cc1,0.7,-1.9,-11.0,0.9,5.6,31.1
O=C(O)CCCC(=O)NCCCCc1ccccc1,1,16.4,1.2,1,-2.3,2.3
CSCC[C@H](NC(=O)OC(C)(C)C)c1nnc(SCC(=O)Nc2c(C)cccc2C)o1,0.4,1.7,-8.4,0.9,7.7,57.6*
O=C(Nc1ccccc1)C1CCN(c2nccs2)CC1,0.7,-5.9,-5.8,0.2,84.9*,29.7
O=C(Nc1cccc(NC(=O)c2ccc(-c3ccc(Br)cc3)o2)c1)c1ccco1,.,3.1,-14.4,.,.,.
COc1ccc(-c2noc(-c3ccccc3F)n2)cc1,0.4,0.2,-12.3,0.9,10.2,59.0*
CCC(C)NC(=O)Cc1cn(C)c2ccccc12 (stereo not given),1.2,0.6,-3.9,0.4,60.5*,-19.4
Cc1ccccc1Nc1nc(N)nc(CSCc2c(C)noc2C)n1,0.4,16.4,-23.8,0.4,63.9*,56.7*
CCOC(=O)C1=C(N)N(c2ccc(N3CCCCC3)cc2)C(=O)C1,1.5,-6.7,-9.8,0.6,39.1,-46.7
N=c1c2c(-c3ccccc3)c(-c3ccccc3)n(Cc3ccco3)c2ncn1Cc1ccccc1,0.8,-10.3,-8.6,0.7,26.3,18.6
Cc1ccc(OC(C)c2nnc(N)s2)cc1Cl (stereo not given),0.5,-0.4,-3.6,0.3,67.8*,47.5

# Bioassay records from PubChem BioAssay.
